In the supplement of paper PMC10849652:
About 7,900 targets were measured; listed, in parts, are those with a hit and a random draw of the rest. About 0.6% of all pairs of compound and target were hits.

Columns and labels:
Test in all cases: log2 fold change, soluble protein after heating vs DMSO (PISA); higher = thermal stabilisation; K562 cells, 10 uM, 30 min; active = over 0.2 and 3.5 SD of the protein, either way, in both replicates (recomputed)
[1] = compound: C1=CC=C(C=C1)[C@H](COC2=CC3=C(C=C2)NC(=O)N3)NC(=O)C4=CC=CN(C4=O)CC5=CC(=C(C=C5)F)F
Summary of the method: (§1)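 Thermal stability values are relative to control samples and come from duplicates. They are expressed as log2 fold changes. For measurement, K562 cells (2×10^6 cells/mL) received 10 μM compound for 30 min, and aliquots were heated for 3 min over 48°C-58°C, pooled, and extracted at 4°C in PBS with 0.5% NP-40. Soluble protein, the supernatant after 21,000xg for 90 min, was quantified by TMTpro 16plex LC-MS/MS with equalised channel sums.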

[2] = compound: CC1=C(SC2=C1C(=N[C@H](C3=NN=C(N32)C)CC(=O)N)C4=CC=C(C=C4)Cl)C
Summary of the method: as §1

[3] = compound: CC1=C2C(=CC=C1)N=C(N(C2=O)C3=CC=CC=C3C)CN4C=NC5=C(N=CN=C54)N
Summary of the method: as §1

[4] = compound: Cc1sc2c(c1C)C(c1ccc(Cl)cc1)=N[C@@H](CC(=O)OC(C)(C)C)c1nnc(C)n1-2
Summary of the method: as §1

[5] = compound: c1ccc([C@@H]2C[C@H]2NC2CCNCC2)cc1
Summary of the method: as §1

Measured: log2 fold change

GSTP1 (UniProt P09211)
Sequence of UniProt P09211 (P09211 whole entry, looked up): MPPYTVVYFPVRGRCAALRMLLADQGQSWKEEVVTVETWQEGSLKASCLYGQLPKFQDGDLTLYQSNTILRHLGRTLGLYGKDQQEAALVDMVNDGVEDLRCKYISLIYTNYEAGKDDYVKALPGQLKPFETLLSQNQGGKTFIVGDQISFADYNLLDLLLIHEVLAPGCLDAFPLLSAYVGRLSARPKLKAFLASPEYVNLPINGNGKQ
inactive: [1] -0.013 | [2] 0.039 | [3] 0.005 | [4] -0.013 | [5] -0.016

HP1BP3 (UniProt Q5SSJ5)
Sequence of UniProt Q5SSJ5 (Q5SSJ5 whole entry, looked up): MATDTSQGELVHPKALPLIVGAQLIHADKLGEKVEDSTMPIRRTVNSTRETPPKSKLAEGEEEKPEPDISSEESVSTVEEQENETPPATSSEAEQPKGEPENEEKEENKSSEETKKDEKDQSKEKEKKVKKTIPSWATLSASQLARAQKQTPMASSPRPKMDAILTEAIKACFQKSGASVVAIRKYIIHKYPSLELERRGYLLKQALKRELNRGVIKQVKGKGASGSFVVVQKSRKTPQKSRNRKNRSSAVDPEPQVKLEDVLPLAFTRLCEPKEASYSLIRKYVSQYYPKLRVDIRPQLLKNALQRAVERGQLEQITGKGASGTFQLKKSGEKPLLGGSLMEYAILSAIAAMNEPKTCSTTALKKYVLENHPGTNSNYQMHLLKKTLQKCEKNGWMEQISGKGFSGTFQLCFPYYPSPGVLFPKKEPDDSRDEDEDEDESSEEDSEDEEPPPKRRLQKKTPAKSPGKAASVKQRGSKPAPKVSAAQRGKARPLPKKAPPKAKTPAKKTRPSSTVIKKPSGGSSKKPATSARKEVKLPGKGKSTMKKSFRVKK
inactive: [1] 0.015 | [2] -0.04 | [3] 0.087 | [4] 0.142 | [5] 0.011

GLUD2 (UniProt P49448)
Sequence of UniProt P49448 (P49448 whole entry, looked up): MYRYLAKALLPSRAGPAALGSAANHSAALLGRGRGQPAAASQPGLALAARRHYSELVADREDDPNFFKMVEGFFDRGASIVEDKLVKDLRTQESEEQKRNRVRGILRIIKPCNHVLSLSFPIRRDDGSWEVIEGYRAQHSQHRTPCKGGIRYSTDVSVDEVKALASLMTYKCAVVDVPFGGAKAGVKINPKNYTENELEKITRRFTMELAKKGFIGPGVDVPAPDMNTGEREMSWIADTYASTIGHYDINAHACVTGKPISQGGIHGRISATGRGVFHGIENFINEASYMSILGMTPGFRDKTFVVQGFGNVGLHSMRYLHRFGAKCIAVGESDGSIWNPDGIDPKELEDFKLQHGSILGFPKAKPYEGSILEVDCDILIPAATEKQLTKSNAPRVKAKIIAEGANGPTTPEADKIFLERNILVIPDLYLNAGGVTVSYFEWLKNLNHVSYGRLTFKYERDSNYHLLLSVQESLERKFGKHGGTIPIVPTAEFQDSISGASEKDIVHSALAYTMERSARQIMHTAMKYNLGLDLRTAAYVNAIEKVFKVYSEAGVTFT
inactive: [1] 0.026 | [2] 0.061 | [3] -0.029 | [4] 0.047 | [5] -0.005

HAT1 (UniProt O14929)
Sequence of UniProt O14929 (O14929 whole entry, looked up): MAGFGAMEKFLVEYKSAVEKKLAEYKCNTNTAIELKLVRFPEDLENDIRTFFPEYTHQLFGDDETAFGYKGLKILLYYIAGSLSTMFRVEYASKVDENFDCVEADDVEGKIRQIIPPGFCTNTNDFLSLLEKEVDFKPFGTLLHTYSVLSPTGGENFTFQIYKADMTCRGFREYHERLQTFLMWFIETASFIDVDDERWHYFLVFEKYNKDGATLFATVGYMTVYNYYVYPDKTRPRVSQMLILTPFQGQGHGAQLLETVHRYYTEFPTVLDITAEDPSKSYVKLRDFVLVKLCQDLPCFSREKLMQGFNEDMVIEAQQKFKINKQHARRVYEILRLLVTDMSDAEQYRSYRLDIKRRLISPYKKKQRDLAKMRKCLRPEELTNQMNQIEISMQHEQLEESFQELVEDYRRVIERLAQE
inactive: [1] 0.009 | [2] -0.005 | [3] 0.007 | [4] -0.101 | [5] -0.05

HDHD2 (UniProt Q9H0R4)
Sequence of UniProt Q9H0R4 (Q9H0R4 whole entry, looked up): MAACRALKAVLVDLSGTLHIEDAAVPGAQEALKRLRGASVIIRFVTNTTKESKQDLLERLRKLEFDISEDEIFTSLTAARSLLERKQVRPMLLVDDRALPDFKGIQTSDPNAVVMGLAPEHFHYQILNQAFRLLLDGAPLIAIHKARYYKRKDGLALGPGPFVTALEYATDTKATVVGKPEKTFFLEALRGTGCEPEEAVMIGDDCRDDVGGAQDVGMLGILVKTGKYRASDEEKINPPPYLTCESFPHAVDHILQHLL
inactive: [1] -0.044 | [2] 0.006 | [3] -0.003 | [4] 0.03 | [5] -0.031

GLCCI1 (UniProt Q86VQ1)
Sequence of UniProt Q86VQ1 (Q86VQ1 whole entry, looked up): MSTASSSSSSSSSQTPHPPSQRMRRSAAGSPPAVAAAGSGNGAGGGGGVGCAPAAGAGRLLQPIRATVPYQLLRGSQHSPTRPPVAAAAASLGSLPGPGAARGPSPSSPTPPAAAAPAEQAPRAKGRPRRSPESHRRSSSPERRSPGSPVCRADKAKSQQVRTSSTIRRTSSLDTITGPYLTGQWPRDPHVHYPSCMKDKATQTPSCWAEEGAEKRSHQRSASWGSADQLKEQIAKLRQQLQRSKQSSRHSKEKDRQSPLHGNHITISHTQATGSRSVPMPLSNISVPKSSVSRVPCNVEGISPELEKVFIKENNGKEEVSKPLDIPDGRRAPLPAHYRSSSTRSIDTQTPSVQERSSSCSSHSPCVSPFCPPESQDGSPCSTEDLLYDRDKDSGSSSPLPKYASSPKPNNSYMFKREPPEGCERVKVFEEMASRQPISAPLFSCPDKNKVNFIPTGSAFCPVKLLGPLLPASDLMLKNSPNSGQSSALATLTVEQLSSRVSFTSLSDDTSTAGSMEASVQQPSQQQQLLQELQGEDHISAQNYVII
inactive: [1] -0.088 | [2] -0.041 | [3] 0.137 | [4] 0.013 | [5] -0.075

HIST2H3A (UniProt Q71DI3)
inactive: [1] 0.068 | [2] -0.153 | [3] -0.266 | [4] -0.221 | [5] 0.192

H2AFX (UniProt P16104)
inactive: [1] 0.103 | [2] -0.353 | [3] -0.374 | [4] -0.043 | [5] 0.206

GSR (UniProt P00390)
Sequence of UniProt P00390 (P00390 whole entry, looked up): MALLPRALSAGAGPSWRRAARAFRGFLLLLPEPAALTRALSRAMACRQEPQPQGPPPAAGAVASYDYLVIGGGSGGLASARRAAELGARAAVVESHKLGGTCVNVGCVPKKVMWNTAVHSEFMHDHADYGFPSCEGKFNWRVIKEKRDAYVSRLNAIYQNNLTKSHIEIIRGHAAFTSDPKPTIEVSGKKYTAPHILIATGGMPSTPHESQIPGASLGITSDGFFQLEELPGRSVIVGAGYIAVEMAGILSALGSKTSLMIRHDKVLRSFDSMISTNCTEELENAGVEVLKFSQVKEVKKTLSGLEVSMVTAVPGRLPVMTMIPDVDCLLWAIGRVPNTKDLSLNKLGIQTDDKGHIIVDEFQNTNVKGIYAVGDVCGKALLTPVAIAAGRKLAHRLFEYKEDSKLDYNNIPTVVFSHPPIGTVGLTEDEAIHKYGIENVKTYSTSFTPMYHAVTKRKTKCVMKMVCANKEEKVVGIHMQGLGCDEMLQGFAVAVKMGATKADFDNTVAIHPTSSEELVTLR
inactive: [1] 0.006 | [2] 0.044 | [3] 0.034 | [4] -0.023 | [5] -0.003

GABPA (UniProt Q06546)
Sequence of UniProt Q06546 (Q06546 whole entry, looked up): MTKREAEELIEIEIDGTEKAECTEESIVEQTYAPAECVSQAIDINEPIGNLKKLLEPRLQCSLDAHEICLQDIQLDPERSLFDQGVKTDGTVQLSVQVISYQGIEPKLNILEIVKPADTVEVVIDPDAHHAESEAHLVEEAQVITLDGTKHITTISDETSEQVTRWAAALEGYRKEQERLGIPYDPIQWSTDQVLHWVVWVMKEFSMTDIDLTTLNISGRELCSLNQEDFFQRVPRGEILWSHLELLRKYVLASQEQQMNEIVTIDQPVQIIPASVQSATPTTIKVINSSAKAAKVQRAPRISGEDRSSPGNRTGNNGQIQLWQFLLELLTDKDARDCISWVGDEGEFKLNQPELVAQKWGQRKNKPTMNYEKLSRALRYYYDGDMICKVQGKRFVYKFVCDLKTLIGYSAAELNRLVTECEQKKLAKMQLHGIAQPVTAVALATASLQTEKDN
inactive: [1] -0.001 | [2] 0.005 | [3] 0.149 | [4] -0.01 | [5] -0.041

HBA1 (UniProt P69905)
Sequence of UniProt P69905 (P69905 whole entry, looked up): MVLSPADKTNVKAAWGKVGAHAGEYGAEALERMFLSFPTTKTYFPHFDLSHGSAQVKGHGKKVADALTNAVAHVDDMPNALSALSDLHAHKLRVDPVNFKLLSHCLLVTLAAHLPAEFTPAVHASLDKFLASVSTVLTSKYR
inactive: [1] -0.003 | [2] 0.163 | [3] 0.005 | [4] -0.167 | [5] -0.023

FARS2 (UniProt O95363)
Sequence of UniProt O95363 (O95363 whole entry, looked up): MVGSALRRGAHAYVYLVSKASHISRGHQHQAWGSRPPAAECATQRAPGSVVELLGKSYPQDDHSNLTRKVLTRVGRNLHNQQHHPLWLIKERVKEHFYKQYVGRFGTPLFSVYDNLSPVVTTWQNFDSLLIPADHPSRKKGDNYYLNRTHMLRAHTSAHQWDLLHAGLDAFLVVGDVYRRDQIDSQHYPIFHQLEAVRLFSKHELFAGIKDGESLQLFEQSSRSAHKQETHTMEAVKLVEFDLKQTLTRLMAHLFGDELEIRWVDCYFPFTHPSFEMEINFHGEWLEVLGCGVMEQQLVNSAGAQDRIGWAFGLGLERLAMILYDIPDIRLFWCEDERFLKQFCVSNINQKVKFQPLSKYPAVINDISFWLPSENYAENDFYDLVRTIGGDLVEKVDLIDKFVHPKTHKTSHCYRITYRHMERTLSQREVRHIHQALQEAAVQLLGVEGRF
inactive: [1] -0.021 | [2] 0.022 | [3] 0.006 | [4] 0.069 | [5] -0.018
